Test results published in PubChem BioAssay (Tox21).
Inconclusive results are not listed. A number with no mark means an inactive call. Calls follow the shape of the dose curve; as a rule, active = well fitted activation curve with a large enough effect in the signal ratio in the repeat runs (not every such curve was filed as active); inconclusive = weak or mixed curves, or effect the other way; inactive = no such curve, though single readings can be large or run the other way; the % refers to the signal ratio.

Assay: qHTS assay for small molecule agonists of the antioxidant response element (ARE) signaling pathway (AID 743202)
Conditions: HepG2 ARE-bla reporter, beta-lactamase FRET, 16 h; series mostly up to 73.3 µM; activation: at the top concentration
Summary of the method: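 ARE-bla HepG2 cells (beta-lactamase reporter under the antioxidant response element), plated 5 hours, then exposed to compounds 16 hours at 37 C. LiveBLAzer B/G FRET substrate added for 2 hours at room temperature; fluorescence intensity read.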
% is scaled to controls: 0 for no effect and ±100 for the full control effect.

Compared with `c1ccccc1`, `CNC(=O)C(c1ccccc1)c1ccccc1` is higher in “activation” value: -6.35% for the first, 9.67% for the second.

Compared with `CCCCCN(CCCOC)C(=O)C(CCC(=O)O)NC(=O)c1ccc(Cl)c(Cl)c1` (stereo not given), `CCCCC(CC)CNC(=O)CC(C)OC(=O)CCC(=O)O` (stereo not given) is higher in “activation” value: 4.15% for the first, 8.35% for the second.

Compared with `CCN(CC)C(=O)C1CN2CCc3cc(OC)c(OC)cc3C2CC1OC(C)=O` (stereo not given), `C=CCOc1cc(Cl)ccc1C(=O)NCCN(CC)CC` is lower in “activation” value: -0.184% for the first, -0.62% for the second.

First: CC(=O)N(CC(O)CO)c1c(I)c(C(=O)NCC(O)CO)c(I)c(C(=O)NCC(O)CO)c1I (stereo not given)
Second: Nc1ccc(C(=O)OCC(O)CO)cc1 (stereo not given)
The “activation” value of the first is lower: -6.42% for the first, -5.6% for the second.

First: CC(CC(=O)O)CC(C)(C)C (stereo not given)
Second: CC(C)=CC(C)(C)C
The “activation” value of the first is higher: 8.75% for the first, -8.48% for the second.

Going from `c1ccc(CNc2ncnc3nc[nH]c23)cc1` to `O=C(O)/C=C/c1ccccc1`, the “activation” value rises from -6.08% to -1.35%.

Going from `CCC(CO)CO` to `CCOC(=O)CC#N`, the “activation” value falls from -5.69% to -10.1%.

Compared with `CC(C)C(=O)Nc1cccc(C(F)(F)F)c1`, `Cc1cccc(NC(=S)N(C)C)c1` is lower in “activation” value: 10.6% for the first, -7.33% for the second.

Going from `CCC(C)(CCC(C)C)C(=O)[O-].CCC(C)(CCC(C)C)C(=O)[O-].[Zn+2]` (stereo not given) to `CC(C)COC(=O)/C=C/c1ccccc1`, the “activation” value rises from -1.52% to -0.922%.

Compared with `O=C(O)c1ccc(OCCN2CCCCC2)cc1`, `Cc1ccc(C(=O)C(=O)O)cc1C` is higher in “activation” value: -1.69% for the first, 0.16% for the second.

First: CCCCCCCCCCCCCCCCCCN(C)C
Second: N#CCCOCCOCCC#N
The “activation” value of the first is higher: -9.65% for the first, -22.5% for the second.

Compared with `C[Si]1(C)N[Si](C)(C)N[Si](C)(C)N1`, `CCOC(=O)C(=O)c1csc(NC=O)n1` is higher in “activation” value: -1.14% for the first, 8.2% for the second.

With `Nc1nc(=O)n([C@@H]2O[C@H](CO)[C@@H](O)[C@@H]2F)cc1I` the “activation” value was 3.08%.
